This is a sample that favours compounds with a hit; in the whole collection about 2.2% have one here.
IEC-6 tox – counter-screen for KLF5 inhibitors: cytotoxicity in IEC-6 cells; IEC-6 cytotoxicity, luminescence viability; inhibition, % at 5 µM; 0.78% of 290,000 active; AID 1825; in the data active = inhibition above about 22%
Ba/F3 V617F tox – loss of viability in JAK2V617F-driven Ba/F3 cells; inhibition, % at 5.6 µM; 1.1% of 220,000 active; Ba/F3 EpoR-JAK2V617F viability, ATP luminescence;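 active = inhibition above the campaign mean plus 3 SD over all tested compounds, cut at about 24% in these data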;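 note: cytokine-independent growth of Ba/F3 cells driven by EpoR plus mutant JAK2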
APP transl inh – APP translation inhibition. SH-SY5Y APP 5'UTR-luciferase reporter, luminescence. inhibition, % at 2 µM. 0.82% of 190,000 active. AID 1285;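 active = inhibition above a set limit, derived from the sample mean plus 3 SD, cut at about 45% in these data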
KLF5 inh – suppresses KLF5 promoter-driven expression; DLD-1 KLF5 promoter-luciferase reporter, luminescence; AID 1700; inhibition, % at 5 µM; 0.23% of 290,000 active;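 active = inhibition above a per-plate limit of that plate's mean compound inhibition plus 3 SD, cut at about 60% in these data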;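 note: higher means less KLF5 promoter-driven luciferase light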
aSyn UTR inh – MLPCN primary screen, SNCA 5' untranslated region; alpha-synuclein 5'UTR reporter, inhibitor activity; inhibition, % (tested at 7.5 µM); 0.82% of 300,000 active; in the data active = inhibition above about 60%;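 note: H4 neuroglioblastoma cells stably carrying SNCA 5'UTR luciferase fusion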
BaF3 tox – reduces parental Ba/F3 cell viability, JAK2V617F counter-screen. CellTiter-Glo ATP luminescence. inhibition, % at 5.6 µM. 1.1% of 220,000 active;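 active = inhibition above a per-campaign cutoff, the mean inhibition of all tested compounds plus 3 SD, cut at about 27% in these data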
Hits are given with their value; 0 = inactive; ? = inconclusive; - = no result shown.

SMILES | IEC-6 tox | Ba/F3 V617F tox | APP transl inh | KLF5 inh | aSyn UTR inh | BaF3 tox
Cc1csc(NC(=O)CSc2nnc(Cn3c(=O)sc4ccccc43)n2-c2ccccc2)n1 | 0 | 0 | 0 | 0 | - | 0
COCCOC(=O)c1c(C)oc2ccc(OS(C)(=O)=O)cc12 | 0 | 0 | 0 | 0 | 0 | 0
COc1ccc(C=C2c3ccccc3C(=O)c3ccccc32)c(OC)c1 | 87 | 84 | - | 0 | 98 | 83
COC(=O)C1=C(SC)N(c2ccc(OC)cc2)C(c2ccccc2)CC1=O (stereo not drawn) | 0 | 0 | 0 | 0 | 0 | 0
COc1ccccc1/C=N\NC(=O)c1c(C)nc2ccc(Cl)cn12 | 0 | - | - | 0 | 0 | -
COc1ccccc1-n1cnc2cc(NCc3cccs3)ccc21 | 82 | 73 | 93 | 0 | ? | 73
COc1ccc2cc(/C=N/NC(=O)c3ccc(CN(c4cccc(Cl)c4Cl)S(C)(=O)=O)cc3)c(Cl)nc2c1 | 0 | 0 | 0 | 0 | 67 | 0
CC(C)(C)c1cc[n+](C2=C([O-])c3ccccc3C(=O)/C2=N\S(=O)(=O)c2cccs2)cc1 | 0 | 0 | - | 0 | 69 | 0
CC(Oc1ccccc1)C(=O)NNC(=O)c1ccccn1 (stereo not drawn) | 0 | 0 | 0 | 0 | 0 | 0
CN1/C(=C\P(=O)(N(C)C)N(C)C)C(C)(C)c2ccccc21 | 0 | 61 | 0 | 0 | 0 | 62
CCc1cc(C(=O)N2CCCC(CCC(=O)N3CCN(c4ccccn4)CC3)C2)no1 (stereo not drawn) | 0 | 0 | 0 | 0 | 0 | 0
O=C(CCC(=O)Nc1ccccc1)NNS(=O)(=O)c1ccc(Cl)cc1 | 0 | - | - | 0 | - | -
COc1ccc(N2CCN(C(=O)CCNC(=O)Cn3ccc4ccccc4c3=O)CC2)cc1 | 0 | 0 | 0 | 0 | 0 | 0
O=C(c1ccc(CS(=O)Cc2ccc(Cl)cc2)o1)N1CCN(c2cccc(Cl)c2)CC1 (stereo not drawn) | 0 | - | - | 0 | 0 | -
CCCCCCCCCCCCCCCC[n+]1cccc(C(=O)N(CC)CC)c1 | 0 | 59.1 | 0 | 0 | 0 | 62.1
Cc1ccnc(N2C(=O)c3cccc4c([N+](=O)[O-])ccc(c34)C2=O)c1 | 0 | 0 | 0 | 0 | 0 | 36
Cc1c(C)n(CCc2ccccc2)c2ncnc(NCCCN(C)C)c12 | 0 | - | - | 0 | 0 | -
N=c1n(CCN2CCCC2)c2ccccc2n1CC(O)c1ccc(Cl)c(Cl)c1 (stereo not drawn) | 101 | 102 | 0 | 0 | 0 | 104
Cc1nc(N2CCN(c3ccccn3)CC2)c2c(C)c(C(=O)Nc3ccc(Br)cc3C)sc2n1 | 0 | - | - | 0 | 0 | -
O=[N+]([O-])c1ccc(-c2nc(C(Cl)Cl)c3ccccc3n2)cc1 | 0 | 0 | - | 0 | 129 | 0
Cc1ccccc1-c1nc(CS(=O)(=O)CC(=O)NCCCN2CC(C)CC(C)C2)c(C)o1 (stereo not drawn) | 0 | - | - | 0 | 0 | -
O=C(NCC(=O)N1CCN(S(=O)(=O)c2cccs2)CC1)c1ccc(Cl)cc1 | 0 | 0 | 0 | 0 | 0 | 0
Cc1ccc(C(=O)O/N=C(\N)c2ccccc2)c(Cl)c1 | 0 | 0 | - | 0 | 85 | 0
COc1ccc(N(CC(=O)Nc2ccc(C)cc2C)S(=O)(=O)c2c(C)n[nH]c2C)cc1 | 0 | - | - | 0 | 0 | -
C#CC[N+](C)(C)CCCCCCCC | 0 | 66 | 0 | 0 | 0 | 43
SMILES | IEC-6 tox | Ba/F3 V617F tox | APP transl inh | KLF5 inh | aSyn UTR inh | BaF3 tox
Cc1ccc(S(=O)(=O)Nc2ccc(NC(=O)Nc3ccc(F)cc3F)cc2)cc1 | 0 | 0 | 0 | 0 | 78 | 0
Cc1ccc(-c2c[n+]3c(n2-c2ccccc2)SCC3)cc1 | 0 | 79 | - | 0 | 0 | 64
O=C(OCCCOC(=O)c1cc[n+]([O-])cc1)c1cc[n+]([O-])cc1 | 0 | - | - | 0 | 0 | -
C[C@H](NC(=O)COc1ccc(Cl)cc1)C(=O)N1CCC2(CC1)NCCc1[nH]cnc12 | 0 | - | - | 0 | 0 | -
CCOc1ccc(/C=N/NC(=O)c2[nH]ncc2Br)c(O)c1 | 28.8 | 0 | 0 | 0 | 0 | 0
Nc1ccc(-c2ncc(-c3ccccc3)o2)cc1 | 0 | - | - | 0 | 86 | -
CCc1ccc(C2=NN(C(=O)CCC(=O)O)C(c3cccs3)C2)cc1 (stereo not drawn) | 0 | - | - | 0 | 0 | -
Cc1ccc(/C=C2/NC(=O)N(c3ccccc3)C2=O)o1 | 0 | 0 | 0 | 0 | 0 | 0
CC(C)CCn1nc(C(=O)Nc2nc3c(s2)CCCC3)c2ccccc2c1=O | 0 | 0 | 0 | 0 | 68 | 0
COc1cc2[nH]c(C(=O)N3CCC(Cc4ccccc4)CC3)cc2c(OC)c1OC | 0 | - | - | 0 | 0 | -
CCOC(=O)C1=C(C)N(c2ccc(C)cc2)C(=O)/C1=C\c1ccc(O)c(OC)c1 | 0 | 0 | - | 0 | 0 | 29

Screens as filed in PubChem.
